Compounds with a hit are over-represented: about 19% of the library has one in this group of screens.
TDP1 inh = inhibitors of human tyrosyl-DNA phosphodiesterase TDP1; Potency, µM (titrated, usually from 130 µM), without a hit: top-dose activity change, negative = inhibition, most hits filed as inhibitors; 0.28% of 350,000 active; recombinant TDP1, AlphaScreen DNA substrate cleavage; AID 485290; note: potency is the fitted concentration of half-maximal effect; nearly all actives have a fitted effect of over 40% in size
Target sequence (Q9NUW8 whole entry, looked up): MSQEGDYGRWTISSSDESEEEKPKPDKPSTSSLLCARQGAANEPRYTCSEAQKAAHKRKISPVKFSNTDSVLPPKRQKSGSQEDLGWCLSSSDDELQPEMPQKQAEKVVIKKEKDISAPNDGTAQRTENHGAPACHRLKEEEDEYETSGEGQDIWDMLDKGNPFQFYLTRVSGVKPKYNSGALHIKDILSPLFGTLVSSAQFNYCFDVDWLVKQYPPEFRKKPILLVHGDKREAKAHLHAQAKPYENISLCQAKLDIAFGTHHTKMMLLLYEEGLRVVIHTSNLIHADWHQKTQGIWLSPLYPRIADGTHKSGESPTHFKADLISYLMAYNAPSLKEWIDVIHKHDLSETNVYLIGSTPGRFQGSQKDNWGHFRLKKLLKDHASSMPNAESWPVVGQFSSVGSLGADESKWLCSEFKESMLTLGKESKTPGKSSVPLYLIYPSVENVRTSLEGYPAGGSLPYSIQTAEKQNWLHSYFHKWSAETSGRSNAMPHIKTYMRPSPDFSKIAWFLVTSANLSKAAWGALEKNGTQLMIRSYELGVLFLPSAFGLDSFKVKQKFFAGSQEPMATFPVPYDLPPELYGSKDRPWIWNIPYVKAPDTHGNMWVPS
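Recombinant E. coli-expressed Tdp1 (1 nM) preincubated with compound 15 min at RT, then 5'-biotin/3'-phosphotyrosine-FITC DNA substrate (15 nM) added for 5 min. AlphaScreen beads (10 ug/ml) added, 10 min RT; tyrosine-FITC cleavage read as signal loss.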
DT40 TDP1 no CPT = qHTS for Inhibitors of human tyrosyl-DNA phosphodiesterase 1 (TDP1): qHTS in cells in absence of CPT; 15% of 420,000 active; AID 686978, 2013; DT40 Tdp1-/- hTDP1 cells, no CPT, ATP luminescence, 48 h; Potency, µM (highest dose often 46.2 µM), for the others: at the top dose activity change, negative = growth inhibition, actives largely listed as inhibitors; note: potency is the fitted concentration of half-maximal effect; nearly all actives have a fitted effect of over 55% in size
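Readout: luminescence from CellTiter-Glo after 30 min in the dark at RT. Cells: DT40 Tdp1-/- with stable hTDP1, 400/well. Exposure: compounds alone, ≥48 hr, 37 °C.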
ELG1 repair inh = inhibitors of ELG1-dependent DNA repair in HEK293T cells; HEK293T ELG1-luciferase reporter, luminescence, 16 h; DNA damage induced by 5-fluorouridine; Potency, µM (highest dose often 46.1 µM), for inactives: at the top dose activity change, negative = inhibition, actives largely listed as inhibitors; 2.3% of 330,000 active; AID 504467; note: potency is the fitted concentration of half-maximal effect; nearly all actives have a fitted effect of over 55% in size
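Step one: seed 2,000 cells per well. Step two: pin-transfer compound or DMSO alongside 5-fluorouridine. Step three: incubate 16 hr, 37 °C, 5% CO2. Step four: add ONE-Glo, wait 30 min, read luminescence.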
TDP1 cell CPT = growth inhibition of DT40 Tdp1-/-;hTDP1 cells with camptothecin (screen for TDP1 inhibitors); chicken DT40 Tdp1-/-;hTDP1 cells + 20 nM CPT, ATP luminescence, 48 h; Potency, µM (doses to about 46.2 µM), without a hit: at the top dose activity change, negative = growth inhibition, usual class: inhibitors; 12% of 420,000 active; AID 686979; note: potency is the fitted concentration of half-maximal effect; nearly all actives have a fitted effect of over 55% in size
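Cell growth measured by CellTiter-Glo luminescence after a minimum 48 h, 37 C compound exposure with 20 nM CPT in Tdp1-knockout DT40 cells stably expressing hTDP1, seeded 400/well; qHTS titration format.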
IL1B secr inh = inflammasome signaling inhibition, IL-1 beta readout | THP-1 LPS/ATP IL-1B secretion, AlphaLISA, 16 h; stronger effect = lower value | activity change, % at 57.5 µM | 4.7% of 360,000 active | AID 743279; in the data active = activity change below about -50%; inconclusive = mostly about -30% to -49%
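Secreted IL-1B measured by AlphaLISA bead assay after 16 h compound exposure of THP-1 cells; compounds (final up to 57.5 uM) added 1 h before LPS (250 ng/mL) and ATP (1.25 mM) stimulation; lower signal means less secretion.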
Giardia killer = kills Giardia lamblia; Giardia lamblia trophozoite viability; activity change, % at 7.66 µM, hits read low; 0.15% of 340,000 active; AID 540267; in the data active = activity change below about -80%; inconclusive = between about -30% and that limit;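 note: parasites exposed to compound for two days anaerobically before the ATP read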
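Media and compound were dispensed first, then trophozoites at 100 cells/well; plates sat 48 hrs at 37 deg C without oxygen before ATP luminescence reagent was added and read after 15-30 min at room temperature.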
Starred values were filed as active, the others as inactive; i = inactive; ? = inconclusive; nt = not tested or not shown; ! = a repeat was not active; [ ] = remark or other dose. Unless noted, calls come from the whole dose curve; as a rule, active = well fitted curve in the direction sought with a large enough effect; inconclusive = small, poorly fitted or top-dose-only effect, or another doubt; inactive = no such curve, though single readings can be large; an effect the other way counts as inactive or inconclusive. % is set by controls: 0 for no effect and ±100 for the full control effect.

SMILES	TDP1 inh	DT40 TDP1 no CPT	ELG1 repair inh	TDP1 cell CPT	IL1B secr inh	Giardia killer
O=C(CC(c1ccccc1)c1cc(Br)ccc1O)NCC1(c2ccccc2)CCCC1 (stereo not drawn)	6%	?	nt	?	nt	nt
CCC1=NN2C(=N)/C(=C\c3ccc(OCc4cc(=O)n5nc(CC)sc5n4)c(OC)c3)C(=O)N=C2S1	40µM*	18%	-7%	-18%	14	-3
C[C@@]12C(=O)Nc3ccc(F)cc3C(=O)N1[C@H]1c3cc(Cl)ccc3OC[C@@H]1[C@@H]2c1ccccc1	0%	?	-20%	?	?	-21
CS(=O)(=O)N1CCN(c2ccc(NC(=S)NC(=O)c3ccc4c(c3)OCO4)cc2)CC1	-4%	?	-2%	-16%	56	33
CC(=O)Nc1ccc(NC(=O)CSc2ccc(-c3sc(C)nc3C)nn2)cc1	2%	?	-3%	-22%	i	11
COC(=O)[C@H]1O[C@@H](c2cc(OC)c(C)c(OC)c2O)[C@H](C)[C@@H](O)[C@H]1C	6%	nt	nt	nt	nt	nt
CCOC(=O)c1c(NC(=O)c2cc(-c3ccccc3)on2)sc2c1CCCC2	0%	3%	nt	-14%	nt	nt
NC(=S)N=Nc1c(O)n(CC(=O)Nc2ccccc2)c2ccccc12	nt	-10%	-3%	-22%	-13	-1
Cc1ccc(N2CC(C(=O)Nc3ncc([N+](=O)[O-])s3)CC2=O)cc1 (stereo not drawn)	4%[56.1 µM]	-29%	?	?	84	-85*
CC1CCc2cc(F)cc3c(O)c(C(=O)NCCN(C)C)c(=O)n1c23 (stereo not drawn)	nt	18µM*	-1%	21µM*	?	9
COc1ccc(S(=O)(=O)N2CCN(C(=O)c3sccc3-c3ccccc3)CC2)cc1	-10%[0.505 µM]	21µM*	-1%	15µM*	3	-21
CCN(CC)CCOc1ccc(Cc2ccccc2)cc1	-4%	21µM*!	nt	24µM*!	nt	nt
COc1ccc(OCCCn2cc(/C=C3/C(=N)N4C=C(C)SC4=NC3=O)c3ccccc32)cc1	0%	7.3µM*	?	?	19	-6
CC(=O)Nc1ccc(NC(=O)C(C)OC(=O)CCC2CCCC2)cc1 (stereo not drawn)	nt	-30%	2%	15%	24	-21
O=C(NC(=S)NNC(=O)c1ccccc1O)c1ccc([N+](=O)[O-])cc1	nt	15µM*	?	26µM*	-22	15
CN1C(=O)C(C)(C)c2cc(S(=O)(=O)NCC3CCC(C(=O)NCc4ccccc4)CC3)ccc21 (stereo not drawn)	nt	16µM*	4%	?	-11	-13
COC(=O)c1ccc(Nc2ccc3nonc3c2[N+](=O)[O-])cc1	nt	1%	0%	9%	-13	-93*
COc1ccc(C2=C(Nc3ccc(F)cc3)c3ccccc3C2=O)cc1	9%	?	2%	?	-20	-1
COc1ccc(-c2noc(C3CC(=O)N(c4ccc5c(c4)OCCO5)C3)n2)c(OC)c1 (stereo not drawn)	6%	?	nt	?	nt	nt
O=C(CSc1nc(Nc2ccccc2)nc(N2CCOCC2)n1)Nc1ccccc1Cl	7%	11µM*	?	16µM*	-7	16
CCC(=O)c1cc(F)c(N2CCN(S(=O)(=O)c3ccc(C)cc3)CC2)cc1C	2%	21µM*	?	?	-9	-19
CC1CCN(C(=O)c2ccc(S(=O)(=O)Cc3ccccc3F)c([N+](=O)[O-])c2)CC1	3%	16µM*	21µM*	?	-117*	-18
Fc1ccc(Sc2ccccc2CNC2=NCCN2)cc1	5%	18µM*	?	12µM*	?	3
N#CCCn1cc(/C=N/NC(=O)c2ccncc2)c(-c2ccc(F)cc2)n1	3%	-1%	?	5%	7	-5
Cc1cccc(C2=NC(C(F)(F)F)(C(F)(F)F)c3c(n(-c4ccc(F)cc4)c(=O)[nH]c3=O)N2)c1	2%	16µM*	9.2µM*	21µM*	3	-6
SMILES	TDP1 inh	DT40 TDP1 no CPT	ELG1 repair inh	TDP1 cell CPT	IL1B secr inh	Giardia killer
CNC(=O)/C(C#N)=C/c1cccc(Oc2ccccc2)c1	1%	23µM*	?	26µM*	-102*	-18
C=CCSc1nnc(-c2cnn(-c3ccccc3)c2-n2cccc2)n1C	4%	-25%	6%	-10%	-17	-2
CCN1CCN(c2oc(-c3ccc(OC)cc3)nc2C#N)CC1	nt	?	nt	?	-8	-1
COC(=O)c1ccc(Nc2nc(C)cc(C)n2)cc1	4%	-7%	9%	-3%	0	-17
COc1ccc(Cl)cc1NC(=O)c1sc(-n2nc(C)c(Cc3ccccc3)c2C)nc1C	nt	?	nt	-14%	nt	nt
O=C(Nc1cc(Cl)ccc1-n1cncn1)c1ccc([N+](=O)[O-])o1	2%[0.505 µM]	10µM*	22%	7.3µM*	-65*	?
Cn1c(SCC(=O)Nc2ccc(C(N)=O)cc2)nnc1-c1cccs1	-19%	17%	18%	4%	-4	22
CCOC(=O)C1=C(COC(=O)c2ccc(OC)c(S(=O)(=O)N3CCOCC3)c2)NC(=O)NC1C (stereo not drawn)	nt	13%	nt	-10%	-23	-10
Cc1ccc(OCC(=O)NC(=S)Nc2ccc(Br)cn2)cc1	nt	-8%	16%	8%	35	-6
CN(C)S(=O)(=O)c1cc(NC(=O)CN2CCN(c3ccccc3F)CC2)ccc1Cl	-3%	21µM*	-18%	?	0	2
Cn1cccc1CC(=O)N/N=C/c1ccc(Cl)c([N+](=O)[O-])c1	3%	-25%	5%	-16%	-90*	-7
Cc1cccc(NC(=S)NC2CCCC2)c1C	nt	0%	-4%	1%	-1	-1
C=C(C)CNC(=S)NNC(=O)CCn1c2ccc(Cl)cc2c2cc(Cl)ccc21	0%	?	-18%	?	-100*	28
CCSc1nc2sc3c(c2c(=O)[nH]1)CCCC3	3%	5%	18%	16%	38	-4
Cc1nn(-c2ccccc2)c(N2CCCCC2)c1/C=N/NC(=O)c1ccncc1	-14%	23µM*	?	13µM*	12	17
COc1ccccc1N1CCN(C(=O)/C=C/c2ccc3c(c2)OCO3)CC1	5%	21µM*	-3%	21µM*	13	-9
CCn1c(C)[n+](Cc2ccccc2)c2ccc(C(=O)OC)cc21	5%	-25%	-29%	2%	-12	3
OC[C@H]1O[C@@H](c2nc(-c3ccccc3Br)no2)[C@H](O)[C@@H]1O	nt	6.5µM*	nt	0.52µM*	0	nt

Screening results: PubChem BioAssay, National Center for Advancing Translational Sciences (NCATS)
